We go through 13 molecules from PubChem BioAssay (NCI).

Compounds without any hit were thinned out: in the full panel of roughly 83,000, 20% have a hit.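 Method: cells in 96-well plates; compound added at one concentration; 48 h incubation; percent growth measured; values under 10 scored active.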 Unmarked numbers belong to inactive results. The source made the active and inactive calls.

Assay in all cases: NCI-60 one-dose screen, 48 h (100 = growth as untreated, 0 = no growth, -100 = all killed)
What all share (details): 10 µM unless noted

Assay [1] has as its system NCI-H23 lung.
For assay [2], the system named is NCI-H322M lung.
Assay [3] has as its system HOP-62 NSCLC.
Assay [4] has as its system NCI-H460 lung.
In assay [5] the test system is HOP-92 NSCLC.
The test system of assay [6] is NCI-H522 lung.
Assay [7] relates to A549/ATCC NSCLC.
For assay [8], the system named is 786-0 renal.
Assay [9] deals with COLO 205 colon.
In assay [10] the test system is DU-145 prostate.
The test system of assay [11] is K-562 leukemia.
For assay [12], the system named is MALME-3M melanoma.
Assay [13] relates to MDA-MB-231 breast.
For assay [14], the system named is RXF 393 renal.
Assay [15] deals with SF-268 CNS.
Assay [16] deals with SF-295 CNS.
In assay [17] the test system is SF-539 CNS.
The subject of assay [18] is UACC-257 melanoma.
Assay [19] has as its system M14 melanoma.
Assay [20] deals with HCT-15 colon.

As for `COc1ccc(/C=C/C(=O)c2ccc3cc(OC)c(OC)cc3c2)cc1OC`, the growth in assay [1] was 51.7%; in assay [2] it was 56%; in assay [3], 36%; in assay [4] it was 40.7%; in assay [5] it was 51.4%; in assay [6] it was 31.9%. For the same molecule, the growth in [7] was 19.5%; in assay [8], 42.9%; in [9], 25.9%; in [10], 46.7%; in assay [11] it was 8.48% (active); in assay [12], 90.6%. Also, the growth is 101% in assay [13]; 84.2% in [14]; 70.7% in [15]; 70.8% in assay [16]; 23.5% in [17]; 70.2% in assay [18]. Also, the growth in [19] is 64.2%; in assay [20] it was 27.5%.

As for `Cc1[nH]c2ccccc2c(=O)c1CC=C(Cl)Cl`, the growth is 75.4% in assay [1]; -47.2% (active) in assay [2]; -7.31% (active) in assay [3]; -74% (active) in assay [4]; 64.5% in [5]; 65.7% in assay [6]. The growth is 16.9% in [7]; -80.2% (active) in assay [8]; 35% in assay [9]; -22.5% (active) in assay [10]; -34.6% (active) in assay [11]; 82.4% in assay [12]. Also, the growth was 34.1% in assay [13]; 63.9% in [14]; 39.6% in [15]; -86.8% (active) in assay [16]; 58% in [17]; 99.5% in assay [18]. Further, the growth was 72.7% in [19] and 3.43% (active) in [20].

Consider `O=C(CCc1nnc2sc(-c3ccc(Cl)cc3Cl)nn12)c1nc2ncccc2[nH]1`, for which the growth in assay [1] was -40.7% (active); in assay [2], 11.7%; in assay [3], 2.87% (active); in assay [4], -66.8% (active); in assay [5], -62.1% (active); in assay [6] it was -47.9% (active). Further, the growth in assay [7] is 4.78% (active); in assay [8], -31.5% (active); in assay [9] it was -32.5% (active); in assay [10] it was -7.95% (active); in [11], 6.32% (active); in assay [12] it was -47.6% (active). For the same molecule, the growth in assay [13] is -43.5% (active); in assay [14] it was -93.1% (active); in assay [15], 36.9%; in [16] it was -56.8% (active); in assay [17] it was -21% (active); in [18], -25.3% (active). For the same molecule, the growth in [19] was -14.2% (active); in [20], -40.2% (active).

With `O=c1oc2ccc(I)cc2c(=O)n1-c1ccc(F)cc1F`, the growth in [1] was 6.34% (active); in assay [2], 9.77% (active); in assay [3], 2.25% (active); in assay [4], 6.35% (active); in assay [5], -29.9% (active); in [6], -7.49% (active). Besides, the growth in [7] is 6.11% (active); in assay [8], 21.3%; in assay [9] it was 104%; in assay [10], 15.5%; in assay [11], 7.26% (active); in assay [12], -21% (active). Besides, the growth in [13] was 33.3%; in assay [14] it was 11.1%; in assay [15], 9.2% (active); in assay [16], 3.91% (active); in assay [17], 13.7%; in assay [18], -4.46% (active). Further, the growth was 21% in [19] and 15.6% in assay [20].

On to `O=C1/C(=C\c2ccc[nH]2)c2ccccc2N1c1ccccc1`, for which the growth was 87.9% in assay [1]; 91.7% in [2]; 106% in [3]; 95.8% in assay [4]; 96% in assay [5]; 75.5% in assay [6]. Besides, the growth in [7] is 96%; in assay [8], 98.1%; in [9], 108%; in assay [10] it was 112%; in assay [11] it was 90.9%; in assay [12], 103%. Besides, the growth is 84.4% in [13]; 105% in [14]; 101% in assay [15]; 104% in [16]; 94% in assay [17]; 110% in assay [18]. The growth in assay [19] is 109%; in assay [20] it was 82.7%.

On to `CC1=C(CC(=O)c2cccc([N+](=O)[O-])c2)C(=O)c2ccccc2C1=O`, for which the growth in [1] was -24.9% (active); in [2], 68.7%; in assay [3], -67.2% (active); in assay [4], -20.9% (active); in assay [5], -22.3% (active); in [6] it was -47.2% (active). The growth was -15.3% (active) in [7]; -53.2% (active) in [8]; 108% in [9]; -57% (active) in [10]; -4.57% (active) in assay [11]; -87.5% (active) in assay [12]. Also, the growth was -17.7% (active) in [13]; -26% (active) in [14]; -33.4% (active) in assay [15]; -58.2% (active) in [16]; -22.1% (active) in [17]; -13.7% (active) in assay [18]. The growth in [19] is -41.9% (active); in assay [20], 19.5%.

Consider `COc1cc(NC(=O)CCSc2nc3ccccc3c(=O)n2Cc2ccccc2)cc(OC)c1OC`, for which the growth in assay [1] was 89.7%; in assay [2], 75.8%; in [3], 92.8%; in assay [4], 94.6%; in assay [5], 54.5%; in [6], 4.12% (active). Besides, the growth was 72.7% in assay [7]; 83.4% in [8]; 118% in assay [9]; 97.5% in [10]; 81.2% in assay [11]; 82% in [12]. The growth is 64.9% in [13]; 92.3% in [14]; 81.9% in [15]; 75.3% in [16]; 72.9% in [17]; 89.5% in assay [18]. The growth in [19] is 94.7%; in [20], 92.5%.

On to `O=C1NC(=S)NC(=O)C1=Cc1cn(Cc2cn(Cc3cccc4ccccc34)nn2)c2ccccc12`, for which the growth was 88% in [1]; 93.7% in [2]; 94.9% in assay [3]; 89.4% in [4]; 102% in assay [5]; 97.2% in assay [6]. Also, the growth is 106% in [7]; 115% in assay [8]; 114% in assay [9]; 105% in assay [10]; 121% in assay [11]; 86.5% in assay [12]. The growth is 87.6% in assay [13]; 84.6% in [14]; 95.4% in assay [15]; 98.4% in [16]; 96.3% in [17]; 103% in assay [18]. Also, the growth is 95% in assay [19] and 100% in assay [20].

`O=c1cc(NC2CCN(CCCc3ccccc3)CC2)c2cc(Cl)ccc2o1`: the growth in [1] was -1.92% (active); in assay [2], 0.794% (active); in assay [3], 0.321% (active); in assay [4], -6.31% (active); in assay [5] it was -26.1% (active); in assay [6] it was -31.2% (active). Further, the growth in assay [7] is 0.692% (active); in [8], 18.1%; in assay [9] it was -98.4% (active); in assay [10], 15.5%; in assay [11] it was 5.97% (active); in assay [12], -30.4% (active). The growth in assay [13] was -62.2% (active); in assay [14] it was -25.3% (active); in [15], 17.2%; in [16], -44.1% (active); in assay [17], 19.4%; in assay [18], -31.5% (active). For the same molecule, the figures for the growth in [19] and in assay [20] were 4.04% (active) and 14.1%, respectively.

As for `COc1ccc(-c2nc(-c3ccccn3)c(-c3ccccn3)n2CC(C)C)cc1OC1CCCC1`, the growth is 31.2% in [1]; 9.32% (active) in assay [2]; 28.3% in assay [3]; 5.25% (active) in [4]; 35.2% in [5]; 20.8% in [6]. In addition, the growth is 8.04% (active) in assay [7]; 24.5% in assay [8]; 12.1% in assay [9]; 28.7% in assay [10]; 10.4% in [11]; 16.5% in assay [12]. In addition, the growth was 30.8% in assay [13]; 19.3% in [14]; 19% in [15]; 8.48% (active) in [16]; 39% in [17]; 28.8% in assay [18]. The growth is 20.9% in assay [19] and 33.9% in assay [20].

On to `COc1ccc(/C=C2\NC(=O)NC2=O)cc1O`, for which the growth in assay [1] was 98.1%; in assay [2], 109%; in [3] it was 108%; in assay [4] it was 98.4%; in [5] it was 89.2%; in assay [6], 98%. The growth in assay [7] is 99.1%; in [8], 97.8%; in [9], 117%; in [10], 116%; in [11] it was 106%; in [12], 105%. Also, the growth was 114% in assay [13]; 111% in [14]; 106% in assay [15]; 94.2% in assay [16]; 106% in assay [17]; 99.4% in assay [18]. Further, the growth in [19] was 89.8%; in assay [20], 99%.

On to `CCOC(=O)C1=CN(C)C=C(C(=O)OCC)C1c1cc(Br)c(OCC)c(OC)c1`, for which the growth was 65.9% in assay [1]; 98.6% in assay [2]; 55.6% in assay [3]; 34.5% in [4]; 2.87% (active) in assay [5]; 52.2% in assay [6]. Besides, the growth was 66.1% in [7]; 59.9% in assay [8]; -59.7% (active) in assay [9]; 84% in assay [10]; -20.4% (active) in [11]; -1.58% (active) in assay [12]. For the same molecule, the growth in [13] is 36.8%; in [14], 49.9%; in assay [15], 73.3%; in assay [16] it was -47.3% (active); in [17], 58.9%; in assay [18] it was -50% (active). The growth was -37.3% (active) in assay [19] and 14.7% in assay [20].

Turning to `COc1cc(/C=C2\CN(S(=O)(=O)c3ccccc3)C/C(=C\c3cc(CN4CCCC4)c(O)c(OC)c3)C2=O)cc(CN2CCCC2)c1O`, the growth was -57.8% (active) in assay [1]; 21.4% in assay [2]; -4.65% (active) in assay [3]; -30.7% (active) in assay [4]; -11.3% (active) in [5]; -26.3% (active) in assay [6]. The growth is 19.9% in assay [7]; 4.02% (active) in assay [8]; -30.4% (active) in assay [9]; -16.7% (active) in [10]; 8.41% (active) in assay [11]; -51.6% (active) in assay [12]. The growth is -32.7% (active) in assay [13]; -65.4% (active) in assay [14]; 12.9% in [15]; -34.2% (active) in assay [16]; -46.6% (active) in [17]; 40.1% in assay [18]. The growth was -19.2% (active) in assay [19] and 50.3% in assay [20].
